Measured values reported in PubChem BioAssay (NCI).
About 83,000 compounds went through this panel and 20% of them were active in at least one assay; those are over-represented in the sample as a whole.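 48-hour exposure, single concentration, 96-well plates; percent growth endpoint where 0 means no net growth. Active: below 10.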 Calls of active or inactive are those of the source.

What follows are compounds tested on PC-3 prostate (assay: NCI-60 one-dose screen, 48 h (100 = growth as untreated, 0 = no growth, -100 = all killed)). Conditions: 10 µM unless noted.

Structure (SMILES)	growth
O=NN1CCCc2cccc(O)c21	51.8% (inactive)
Fc1ccc2c(c1)c(-c1nc(-c3c[nH]c4ncccc34)cs1)cn2CCN1CCOCC1	23.3% (inactive)
CC(=O)Nc1nc2c(s1)CC[C@@]1(C)C2=CC[C@H]2[C@@H]3CC[C@H](O)[C@@]3(C)CC[C@@H]21	67.8% (inactive)
CN(C)CC(C(=O)Cc1ccccc1)c1ccccc1 (configuration not stated)	73.2% (inactive)
CCOC(=O)[C@@H](C)C[C@H](Cc1ccccc1)NC(=O)c1csc([C@@H](C[C@H](C(C)C)N(C)C(=O)[C@H](CCC(C)C)NC(=O)[C@H]2CCCCN2C)OC(C)=O)n1	13.7% (inactive)
CCCCCCCCCCCCCCCCCC1OC[C@H](COC(=O)O[C@@H](C(=O)O[C@H]2C[C@@]3(O)[C@@H](OC(=O)c4ccccc4)[C@@H]4[C@]5(OC(C)=O)CO[C@@H]5C[C@H](O)[C@@]4(C)C(=O)[C@H](OC(C)=O)C(=C2C)C3(C)C)[C@@H](NC(=O)c2ccccc2)c2ccccc2)O1 (some centres not stated)	45.2% (inactive)
c1cnc2[nH]cc(-c3csc(-c4cn(CCCCN5CCCCC5)c5ccccc45)n3)c2c1	63.1% (inactive)
C=C1C[C@](OC)([C@H](O)C(=O)N[C@@H](OC)[C@@H]2C[C@@H](O)C(C)(C)[C@@H](C[C@@H](COC)OC)O2)O[C@H](C)[C@@H]1C	-25.5% (active)
O=C(Nc1ccc(O)cc1)C(Cl)(Cl)Cl	101% (inactive)
Cc1c(NS(=O)(=O)c2ccccc2)ccc([N+](=O)[O-])c1Cl	56.2% (inactive)
CCCCN1CCCC[C@@H]1C(=O)N[C@H](C(=O)N(C)[C@H](C[C@@H](OC(C)=O)c1nc(C(=O)NC2CCC(C(=O)OC)CC2)cs1)C(C)C)C(C)C (some centres not stated)	29.1% (inactive)
Cn1cc(-c2csc(-c3cn(CCCCN4CCCCC4)c4ccc(F)cc34)n2)c2cccnc21	68.4% (inactive)
CC1=C(CN)C2=C(C)C3(CC3)[C@@](C)(O)C(=O)C2=C1	88.3% (inactive)
CC(=O)O[C@H]1C(=O)[C@@]2(C)[C@H]([C@H](OC(=O)c3ccccc3)[C@]3(O)C[C@H](OC(=O)[C@H](OC(=O)OC[C@H]4COC(C)(C)O4)[C@@H](NC(=O)c4ccccc4)c4ccccc4)C(C)=C1C3(C)C)[C@]1(OC(C)=O)CO[C@@H]1C[C@@H]2O	21% (inactive)
Cn1cc(-c2csc(-c3cn(CCN4CCOCC4)c4ccc(F)cc34)n2)c2cccnc21	1.07% (active)
Brc1ccc2c(c1)c(-c1nc(-c3c[nH]c4ncccc34)cs1)cn2CCN1CCOCC1	30.3% (inactive)
COC(=O)[C@@H](C)C[C@H](Cc1ccccc1)NC(=O)c1csc([C@@H](C[C@H](C(C)C)N(C)C(=O)[C@@H](NC(=O)[C@H]2CCCCN2C)C2CCCCC2)OC(C)=O)n1	5.7% (active)
CC(=O)OC1CCC2(C)C(CCC3C2CC(=O)C2(C)C3CC(Sc3ccc(N(CCCl)CCCl)cc3)C2C(C)=O)C1 (configuration not stated)	85.5% (inactive)
COc1ccc(S(=O)(=O)N(Cc2ccc3c(c2)C=CC(C)(C)O3)c2ccccc2)cc1OC	73.7% (inactive)

Structure (SMILES)	growth
CC[C@H](C)[C@H](NC(=O)[C@H]1CCCCN1C)C(=O)N(C)[C@H](CC(=O)c1nc(C(=O)N[C@@H](Cc2ccccc2)C[C@H](C)C(=O)O)cs1)C(C)C	78.3% (inactive)
COC(=O)[C@@H](C)C[C@H](Cc1ccccc1)NC(=O)c1csc([C@@H](C[C@H](C(C)C)N(C)C(=O)[C@@H](NC(=O)C23CC(NC(C)=O)(C2)C3)C2CC2)OC(C)=O)n1	44.4% (inactive)
O=C1CC2(CC3(Cl)C(Cl)=C(Cl)C2(Cl)C3(Cl)Cl)C(=O)O1 (configuration not stated)	93.6% (inactive)
C[n+]1c(/C=C/c2ccc(N(CCCl)CCCl)cc2)sc2ccccc21	36% (inactive)
CC[C@H](C)[C@H](NC(=O)NC(C)(C)C)C(=O)N(C)[C@H](C[C@@H](OC(C)=O)c1nc(C(=O)N[C@@H](Cc2ccccc2)C[C@H](C)C(=O)OC)cs1)C(C)C	11.3% (inactive)
CCCCCCCC[N+](C)(CCCCCCCC)CCCCCCCC	-91.3% (active)
CC(=O)O[C@H]1C(=O)[C@@]2(C)[C@H]([C@H](OC(=O)c3ccccc3)[C@]3(O)C[C@H](OC(=O)[C@H](OC(=O)OC[C@@H]4COC(C)(C)O4)[C@@H](NC(=O)c4ccccc4)c4ccccc4)C(C)=C1C3(C)C)[C@]1(OC(C)=O)CO[C@@H]1C[C@@H]2O	22.1% (inactive)
CC(=O)O[C@H]1C(=O)[C@@]2(C)[C@H]([C@H](OC(=O)c3ccccc3)[C@]3(O)C[C@H](OC(=O)[C@H](OC(=O)OCC4COC(C)(C)O4)[C@@H](NC(=O)c4ccccc4)c4ccccc4)C(C)=C1C3(C)C)[C@]1(OC(C)=O)CO[C@@H]1C[C@@H]2O (some centres not stated)	38.7% (inactive)
CC[C@H](C)[C@H](NC(=O)C12CC(NC(C)=O)(C1)C2)C(=O)N(C)[C@H](C[C@@H](OC(C)=O)c1nc(C(=O)N[C@@H](Cc2ccccc2)C[C@H](C)C(=O)OC)cs1)C(C)C	15.4% (inactive)
CCn1cnc2c(Nc3cccc(Cl)c3)nc(N[C@@H]3CCCC[C@@H]3N)nc21	4.71% (active)
O=C(O)C1C(C(=O)O)C2(Cl)C(Cl)=C(Cl)C1(Cl)C2(Cl)Cl.[Hg] (configuration not stated)	76.2% (inactive)
CC[C@H](C)[C@H](NC(=O)[C@H]1CCCCN1C)C(=O)N(C)[C@H](C[C@@H](OC(C)=O)c1nc(C(=O)N[C@@H](Cc2ccccc2)C[C@H](C)C(=O)OC)cs1)C(C)C	23.7% (inactive)
CN1C(=O)C(=Cc2cn(CCCCCCn3c4ccccc4c(=O)c4ccccc43)c3ccccc23)C(=O)N(C)C1=O	89.8% (inactive)
CC(C)(C)C(=O)OCOP(=O)(OCOC(=O)C(C)(C)C)C1CCCN(O)C1=O (configuration not stated)	24.2% (inactive)
COC(=O)[C@@H](C)C[C@H](Cc1ccc2ccccc2c1)NC(=O)c1csc([C@@H](C[C@H](C(C)C)N(C)C(=O)[C@@H](NC(=O)[C@H]2CCCCN2C)C(C)C)OC(C)=O)n1	47.3% (inactive)
C=C1C(=O)O[C@H]2[C@H]1CC/C(COC(=O)C(=O)c1cn(Cc3ccccc3)c3ccccc13)=C\CC[C@@]1(C)O[C@@H]21	-57.9% (active)
CN(CCCCN(C)CCOS(C)(=O)=O)CCOS(C)(=O)=O	85.3% (inactive)
NC(=O)CNc1ccc([As]=[As]c2ccc(NCC(N)=O)cc2)cc1 (configuration not stated)	58.3% (inactive)
